Active and inactive are the calls of the source.
Assays:
[1] = binders of probe aFSTL3 on microarray, primary screen, stem cell growth factor project, biochemical, small-molecule microarray, fluorescence 635/667 (AID 1064); conditions: higher = more signal;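 also: measures binding of the biotinylated anti-FSTL3 antibody to printed compounds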
[2] = binders from COS7 lysate, DM2A8 probe, primary screen, torsin A project, cell lysate, small-molecule microarray, fluorescence 635/667 (AID 1065); conditions: higher = more signal, COS7 lysate expressing mutant human TOR1A
[3] = binders of probe aFGF2 on microarray, primary screen, stem cell growth factor project, biochemical, small-molecule microarray, fluorescence 635/667 (AID 1067); conditions: higher = more signal;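 also: measures binding of biotinylated aFGF2 protein to printed compounds on slides; z-score merges feature fluorescence and signal-to-noise across triplicate slides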
[4] = binders of probe aFGF10 on microarray, primary screen, stem cell growth factor project, biochemical, small-molecule microarray, fluorescence 635/667 (AID 1071); conditions: higher = more signal;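 also: score merges 667 nm spot intensity and signal to noise from triplicate slides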
[5] = biological target: Neurogenic locus notch homolog protein 2 (Homo sapiens) (UniProt Q04721); assay: Notch2 binders on small-molecule microarrays, primary screen, biochemical, small-molecule microarray, 635 nm fluorescence, stem cell growth factors (AID 1073); conditions: Notch2 binding, higher = more signal
[6] = biological target: Pro-neuregulin-1, membrane-bound isoform (Homo sapiens) (UniProt Q02297); assay: NRG1 binders on small-molecule microarrays, primary screen, psychiatric disease protein project, biochemical, small-molecule microarray, fluorescence 635/667 (AID 1075); conditions: NRG1 binding, 635 nm fluorescence, higher = more signal;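 also: score combines 667 nm spot fluorescence with signal to noise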
[7] = system: Neuregulin-1 EGF-like domain; assay: binders of neuregulin-1 EGF-like domain, primary screen, biochemical, small-molecule microarray, 635 nm fluorescence (AID 1081); conditions: small-molecule microarray binding, higher = more signal;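 also: binding of the protein to compounds printed on small-molecule microarray slides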
[8] = FRG1 promoter luciferase signal modulators, primary screen, FRG1 inhibition for FSHD, cell-based, C2C12 myotubes, firefly/Renilla luciferase, luminescence (AID 1084); conditions: higher = more signal, called active from +8 up or from −8 down
[9] = binders of probe aFST on microarray, primary screen, stem cell growth factor project, biochemical, small-molecule microarray, fluorescence 635/667 (AID 1086); conditions: higher = more signal;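 also: score merges 667 nm fluorescence with signal-to-noise of each printed compound spot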
[10] = binders of probe aHhip on microarray, primary screen, stem cell growth factor project, biochemical, small-molecule microarray, fluorescence 635/667 (AID 1087); conditions: higher = more signal;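 also: score merges spot fluorescence at 667nm with spot signal to noise ratio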

Sequence of Neurogenic locus notch homolog protein 2 (Homo sapiens) (Q04721 whole entry, looked up, canonical isoform): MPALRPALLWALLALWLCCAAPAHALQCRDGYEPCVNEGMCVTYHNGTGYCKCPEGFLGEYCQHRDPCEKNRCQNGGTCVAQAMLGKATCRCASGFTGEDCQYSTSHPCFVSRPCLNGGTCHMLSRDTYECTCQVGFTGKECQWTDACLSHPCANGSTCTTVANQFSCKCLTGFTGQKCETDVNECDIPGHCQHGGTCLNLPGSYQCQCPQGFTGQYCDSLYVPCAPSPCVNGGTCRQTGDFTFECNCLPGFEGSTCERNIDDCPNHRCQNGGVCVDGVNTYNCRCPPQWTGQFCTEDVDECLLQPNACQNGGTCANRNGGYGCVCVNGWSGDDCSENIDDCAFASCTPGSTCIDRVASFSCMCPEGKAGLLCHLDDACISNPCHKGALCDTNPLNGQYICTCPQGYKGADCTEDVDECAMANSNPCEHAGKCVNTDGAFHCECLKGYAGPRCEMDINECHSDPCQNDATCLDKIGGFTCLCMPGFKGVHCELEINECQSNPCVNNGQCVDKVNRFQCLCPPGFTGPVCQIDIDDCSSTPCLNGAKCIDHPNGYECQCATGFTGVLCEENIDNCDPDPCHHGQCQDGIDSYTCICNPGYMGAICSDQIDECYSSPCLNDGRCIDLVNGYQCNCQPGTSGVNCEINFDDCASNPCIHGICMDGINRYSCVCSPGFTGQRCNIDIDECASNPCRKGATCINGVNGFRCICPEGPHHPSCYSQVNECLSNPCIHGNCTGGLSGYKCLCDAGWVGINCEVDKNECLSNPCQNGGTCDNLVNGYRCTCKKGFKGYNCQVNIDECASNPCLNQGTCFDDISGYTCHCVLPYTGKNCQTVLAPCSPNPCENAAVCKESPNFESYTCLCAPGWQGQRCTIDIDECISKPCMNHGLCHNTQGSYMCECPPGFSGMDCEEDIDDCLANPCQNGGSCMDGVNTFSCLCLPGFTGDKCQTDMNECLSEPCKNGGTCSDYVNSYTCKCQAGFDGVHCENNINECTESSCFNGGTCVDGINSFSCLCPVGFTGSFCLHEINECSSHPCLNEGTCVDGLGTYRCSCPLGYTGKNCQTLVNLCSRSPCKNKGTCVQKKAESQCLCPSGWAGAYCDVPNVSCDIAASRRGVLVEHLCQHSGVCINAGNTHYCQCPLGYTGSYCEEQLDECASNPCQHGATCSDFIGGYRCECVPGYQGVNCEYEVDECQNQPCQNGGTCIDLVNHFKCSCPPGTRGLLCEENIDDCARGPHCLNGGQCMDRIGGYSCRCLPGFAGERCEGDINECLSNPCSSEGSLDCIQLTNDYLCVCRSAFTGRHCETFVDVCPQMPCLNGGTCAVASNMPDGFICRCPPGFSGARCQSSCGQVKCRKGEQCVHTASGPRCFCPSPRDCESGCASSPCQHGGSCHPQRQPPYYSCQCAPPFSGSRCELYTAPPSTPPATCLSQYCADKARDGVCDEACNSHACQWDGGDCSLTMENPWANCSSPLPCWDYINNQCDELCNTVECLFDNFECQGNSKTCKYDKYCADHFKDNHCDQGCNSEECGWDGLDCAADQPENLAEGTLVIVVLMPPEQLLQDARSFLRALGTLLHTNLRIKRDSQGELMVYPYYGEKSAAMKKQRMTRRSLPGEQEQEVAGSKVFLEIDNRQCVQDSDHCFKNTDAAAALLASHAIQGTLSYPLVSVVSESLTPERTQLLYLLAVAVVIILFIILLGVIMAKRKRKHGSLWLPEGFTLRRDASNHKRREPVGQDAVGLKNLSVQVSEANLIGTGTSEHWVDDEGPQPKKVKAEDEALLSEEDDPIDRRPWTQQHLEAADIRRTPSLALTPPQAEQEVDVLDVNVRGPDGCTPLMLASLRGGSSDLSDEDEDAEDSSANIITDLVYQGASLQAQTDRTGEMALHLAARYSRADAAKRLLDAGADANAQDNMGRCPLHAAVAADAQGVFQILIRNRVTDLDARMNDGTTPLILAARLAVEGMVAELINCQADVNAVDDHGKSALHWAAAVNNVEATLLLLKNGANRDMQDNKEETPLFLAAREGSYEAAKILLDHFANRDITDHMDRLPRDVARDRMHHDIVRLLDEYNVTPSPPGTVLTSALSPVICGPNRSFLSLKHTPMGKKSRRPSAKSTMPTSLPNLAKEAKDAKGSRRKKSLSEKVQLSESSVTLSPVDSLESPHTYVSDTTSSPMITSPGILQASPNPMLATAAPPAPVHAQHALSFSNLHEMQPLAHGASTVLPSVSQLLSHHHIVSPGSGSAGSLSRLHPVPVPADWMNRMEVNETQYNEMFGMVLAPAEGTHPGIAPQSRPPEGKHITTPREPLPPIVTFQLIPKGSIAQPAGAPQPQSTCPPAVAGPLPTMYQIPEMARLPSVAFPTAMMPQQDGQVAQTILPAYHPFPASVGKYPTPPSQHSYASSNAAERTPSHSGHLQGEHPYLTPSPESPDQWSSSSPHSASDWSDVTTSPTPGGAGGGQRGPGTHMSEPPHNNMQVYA
Sequence of Pro-neuregulin-1, membrane-bound isoform (Homo sapiens) (Q02297 whole entry, looked up, the tested form may be a part, canonical isoform): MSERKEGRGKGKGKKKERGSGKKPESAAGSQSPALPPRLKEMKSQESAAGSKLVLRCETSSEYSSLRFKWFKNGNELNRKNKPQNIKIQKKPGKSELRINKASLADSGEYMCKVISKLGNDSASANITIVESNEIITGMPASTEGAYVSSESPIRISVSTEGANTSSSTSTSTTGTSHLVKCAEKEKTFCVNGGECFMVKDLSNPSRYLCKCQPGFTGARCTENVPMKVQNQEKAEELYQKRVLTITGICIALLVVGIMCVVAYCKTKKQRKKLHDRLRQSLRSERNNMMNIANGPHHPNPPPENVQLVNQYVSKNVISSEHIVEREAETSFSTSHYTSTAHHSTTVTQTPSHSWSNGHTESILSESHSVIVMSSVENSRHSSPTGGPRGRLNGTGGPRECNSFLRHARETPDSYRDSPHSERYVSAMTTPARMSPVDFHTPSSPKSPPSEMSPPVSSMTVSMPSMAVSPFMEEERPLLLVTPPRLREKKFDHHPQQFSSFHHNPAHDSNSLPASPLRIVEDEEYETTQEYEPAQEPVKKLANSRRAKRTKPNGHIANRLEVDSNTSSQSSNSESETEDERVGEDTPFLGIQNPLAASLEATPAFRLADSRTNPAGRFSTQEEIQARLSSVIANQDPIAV

Structure (SMILES) | composite z-score [1] | composite z-score [2] | composite z-score [3] | composite z-score [4] | composite z-score [5] | composite z-score [6] | composite z-score [7] | z-score [8] | composite z-score [9] | composite z-score [10]
N[C@@H](Cc1ccccc1)C(=O)NCc1cn(Cc2ccccc2)nn1 | 0.231 | 0.595 | -0.0465 | 0.157 | 0.108 | -0.191 | 1.04 | 0.46 (inactive) | 0.145 | -0.0296
Cc1ccc(S[C@]2(C(=O)NCCN3CCOCC3)CC(=O)N(Cc3ccccc3Cl)[C@@H]2c2ccc(CO)cc2I)cc1 | 0.75 | 1.78 | 0.0027 | -0.142 | -0.675 | 1.15 | 1.04 | -2.03 (inactive) | -0.387 | 0.302
CCCCC(CC)C(O)C1C=CC2C(=O)N(c3ccccc3)C(=O)C2N1Nc1ccc(C#N)cc1 (stereo not given) | 0.883 | 0.468 | 0.332 | 1 | 1.59 | 0.893 | 1.31 | -0.257 (inactive) | 1.66 | -0.183
CC(C)[Si]1(C(C)C)OCc2cc(-c3ccc(-c4ccc(Cl)c(Cl)c4)o3)nc(-c3ccccc3)c21 | 0.695 | -0.464 | -0.147 | -0.818 | -1.65 | 0.314 | -0.914 | -0.358 (inactive) | -0.774 | -0.134
CCOC(=O)C[C@H]1[C@H](OC(=O)c2ccc(-c3ccccc3)cc2)[C@@H](NC(=O)CC(C)C)c2cc(OCCCO)ccc2N1C(=O)c1ccc2ccccc2n1 | -0.459 | 0.176 | -0.149 | 0.205 | 0.458 | 0.491 | 0.76 | 0.375 (inactive) | 0.185 | 0.1
CN(C)C(=O)[C@]1(CCC(=O)OC(C)(C)C)N=C(c2ccc(OCCCO)cc2)O[C@@H]1c1ccccc1CN=[N+]=[N-] | 0.292 | 1.28 | 0.485 | 0.488 | 0.934 | 1.89 | 1.15 | 3.58 (inactive) | 1.34 | -0.476
CC(C)[Si](C#CCCCC#N)(O[C@H](c1ccccc1)c1cn(Cc2ccccc2)nn1)C(C)C | -0.281 | 0.704 | -0.0728 | 0.335 | 0.879 | 0.048 | 1.13 | -2.06 (inactive) | 0.775 | 0.095
COc1ccc(CCNC(=O)[C@@]2(Sc3ccc(C)cc3)CC(=O)N(Cc3ccccc3C(F)(F)F)[C@@H]2c2ccc(CO)cc2I)cc1 | 0.673 | -1.11 | -0.156 | 0.116 | -1.11 | 1.99 | 1.01 | -1.08 (inactive) | -0.261 | -0.236
Cc1ccc(S[C@]2(C(=O)O)CC(=O)N(C3CCCCC3)[C@@H]2c2ccc(CO)cc2I)cc1 | -0.0155 | 0.165 | -0.0986 | 0.52 | 0.762 | 1.43 | 1.2 | -0.163 (inactive) | 1.23 | -0.0898
COC(=O)C1=CC(CCCO)=CC(c2cccs2)N(Cc2cccc(OC(F)(F)F)c2)C=C1C(=O)OC (stereo not given) | -0.55 | 0.203 | 0.11 | 0.583 | 1.51 | 1.93 | 1.2 | 0.0099 (inactive) | 1.5 | 0.0053
COc1ccc([Si](C)(C)[C@@H]2[C@@H](CC(=O)N(CCO)Cc3ccccc3)O[C@]3(C(=O)N(Cc4cccc(N5CCCCC5=O)c4)c4ccccc43)[C@H]2C)cc1 | 0.0001 | 0.585 | -0.0019 | 0.212 | 0.185 | 1.72 | 1.23 | 0.306 (inactive) | 0.222 | -0.181
C=CCOC(=O)[C@@]1(Cc2ccccc2)C[C@H]2CO[C@H](c3ccc(OC)cc3)N2C1=O | -0.442 | 0.366 | -0.12 | 0.252 | 0.0925 | -0.294 | 0.209 | -1.33 (inactive) | -0.135 | 0.0373
C=C(COC)/C(=C/C[C@H](OC(=O)c1ccncc1)c1ccccc1OCCO)c1cc(C(=O)OC)ccc1OC | -0.457 | 0.562 | -0.167 | 0.67 | 0.302 | 1.16 | 0.869 | -0.872 (inactive) | 0.431 | -0.442
COc1cc(C(O)C2C=CC3C(=O)N(C)C(=O)C3N2Nc2ccccc2)cc(OC)c1OC (stereo not given) | 1.3 | 0.723 | 0.341 | 0.602 | 1.25 | 1.83 | 1.35 | -0.818 (inactive) | 1.53 | 0.592
C=CC[C@@]1(C(=O)NCCCOC)N=C(c2ccc(OCCCO)cc2)O[C@@H]1c1ccccc1 | 0.513 | 1.09 | 0.0679 | -0.562 | -0.0215 | 1.84 | 1.15 | -1.24 (inactive) | 0.74 | 0.712
C=CC[C@H](OC(=O)Nc1ccc(SC)cc1)c1ccc(O)c2ccccc12 | 0.0792 | 0.104 | 0.0536 | 0.254 | 1.3 | 1.75 | 1.33 | 7.23 (inactive) | 0.385 | 0.176
CCOC(=O)C[C@H]1[C@H](OC(=O)c2ccc(C(=O)c3ccccc3)cc2)[C@@H](NC(=O)c2ccc3ccccc3n2)c2cc(OCCCO)ccc2N1C(=O)Cc1ccc(OC)cc1 | -0.379 | 0.123 | -0.0807 | 0.289 | 0.599 | 0.252 | -0.261 | 0.673 (inactive) | 0.121 | 0.0501

Structure (SMILES) | composite z-score [1] | composite z-score [2] | composite z-score [3] | composite z-score [4] | composite z-score [5] | composite z-score [6] | composite z-score [7] | z-score [8] | composite z-score [9] | composite z-score [10]
COCCOC(=O)N1C(=O)[C@@]2(c3cc(C#CCC(C(=O)OC)C(=O)OC)ccc31)[C@H](c1ccc(OCCO)cc1)N1[C@H](c3ccccc3)[C@H](c3ccccc3)OC(=O)[C@H]1[C@@H]2C(=O)N1CCc2cc(OC)c(OC)cc2C1 | 0.119 | 0.351 | -0.0985 | 0.953 | 1.21 | 1.54 | 1.25 | 0.913 (inactive) | 0.47 | -0.131
COc1ccc([Si](C)(C)[C@@H]2[C@@H](CC(=O)N3CCC[C@H]3CO)O[C@]3(C(=O)N(Cc4cccc(N5C(=O)COc6ccccc65)c4)c4ccccc43)[C@H]2C)cc1 | -0.222 | 0.203 | -0.112 | 0.428 | -0.173 | 1.35 | 1.12 | -0.234 (inactive) | 0.824 | 0.103
COCCOC(=O)N1C(=O)[C@@]2(c3cc(C#CC4(O)CCCCCC4)ccc31)[C@H](C(=O)N1CCc3cc(OC)c(OC)cc3C1)[C@H]1C(=O)O[C@H](c3ccccc3)[C@H](c3ccccc3)N1[C@@H]2c1ccc(OCCO)cc1 | -0.409 | 0.502 | 0.0088 | 0.467 | 1.24 | 0.675 | 1.18 | 1 (inactive) | 0.198 | -0.0994
CCOC(=O)C[C@H]1[C@H](OC(=O)c2ccc(C(=O)c3ccccc3)cc2)[C@@H](NC(=O)c2ccc(-c3ccccc3)cc2)c2cc(OCCCO)ccc2N1C(=O)Cc1ccc(OC)cc1 | -0.258 | -0.0676 | -0.0364 | 0.034 | 0.618 | 0.486 | -0.228 | -0.111 (inactive) | 0.765 | 0.0976
COCC(=C=CC[C@H](O)c1ccc(OCCO)cc1)CCO | -0.144 | 1.12 | -0.161 | 0.592 | 0.124 | 1.64 | 1.42 | 0.461 (inactive) | 0.0418 | -0.0618
O=C1O[C@@H](c2ccccc2)[C@@H](c2ccccc2)N2[C@@H](c3ccc(OCCO)cc3)[C@]3(C(=O)Nc4ccc(C#CC5=CCCCC5)cc43)[C@@H](C(=O)NC[C@H](O)c3ccccc3)[C@H]12 | -0.94 | 0.297 | -0.0384 | 0.6 | 1.48 | 0.655 | 1.13 | 2.03 (inactive) | 0.126 | -0.142
CCOc1cc(C(O)C2C=CC3C(=O)NC(=O)C3N2Nc2ccc(Cl)cc2Cl)ccc1O (stereo not given) | 0.0596 | -0.565 | 0.042 | -0.246 | -0.463 | -0.226 | -0.885 | 0.59 (inactive) | 0.0054 | -0.297
CCOC(=O)C[C@H]1[C@H](OC(=O)Cc2ccc3c(c2)OCO3)[C@@H](NC(=O)c2ccc3ccccc3n2)c2cc(OCCCO)ccc2N1C(=O)c1ccccc1 | -0.0059 | 0.111 | 0.051 | 0.202 | 0.64 | 0.405 | -0.111 | 1.15 (inactive) | 0.23 | -0.069
[N-]=[N+]=Nc1ccccc1C[C@]1(C(=O)NCCN2CCOCC2)COC(c2ccc(OCCCO)cc2)=N1 | 0.295 | 1.26 | -0.27 | -0.0786 | 0.722 | 1.55 | 1.39 | 0.706 (inactive) | 0.143 | -0.0994
O=C1OCCC=C[C@H]2OC34C=CCN(Cn5nnc6ccccc65)C(=O)[C@H]3N(CCCO)C(=O)[C@@H]4C12 (stereo not given in full) | 0.32 | -0.173 | -0.116 | -0.169 | -1.3 | -0.763 | 0.437 | 0.0397 (inactive) | -0.601 | -0.236
CC#CCO[Si](C#Cc1ccccc1)(C(C)C)C(C)C | 0.393 | -0.688 | -0.187 | -0.279 | 1.34 | -0.878 | -0.665 | 0.289 (inactive) | -0.217 | -0.134
COc1ccc([Si](C)(C)[C@H]2[C@H](CC(=O)N3CCC[C@H]3CO)O[C@@]3(C(=O)N(Cc4ccc(N5CCOC5=O)cc4)c4ccccc43)[C@@H]2C)cc1 | -0.591 | 0.582 | -0.043 | 0.44 | 1.15 | 1.1 | 1.21 | -4.09 (inactive) | 0.268 | -0.0237
COC(=O)[C@@]1(Cc2ccc(OC)cc2)[C@H]2c3cc(C(=O)N(C)C)n(Cc4ccc(OC(F)(F)F)cc4)c3C[C@H]2CN1C(=O)c1ccccc1 | 0.363 | -0.468 | -0.121 | -0.0332 | 1.58 | 1.39 | 1.44 | 2.88 (inactive) | 0.575 | 0.276
CC(=O)NCCCC[C@@H]1NC(=O)[C@@H]2C[C@H](C(=O)NCCCCCN)[C@H](c3cccc(OCCO)c3)N2C1=O | -0.0173 | 1.92 | 0.0322 | 0.742 | 0.542 | 1.7 | 1.01 | 0.301 (inactive) | 0.268 | -0.245
[N-]=[N+]=Nc1ccccc1[C@H]1OC(c2ccc(OCCCO)cc2)=N[C@@]1(Cc1ccccc1)C(=O)NCCN1CCOCC1 | 0.701 | 0.584 | 0.178 | 1.19 | 1.65 | 1.96 | 1.39 | 0.0219 (inactive) | 1.66 | -0.106
COC(=O)[C@@]1(Cc2ccc(OC)cc2)[C@H]2c3cc(C(=O)N4CCCC4)n(CCO)c3C[C@H]2CN1C(=O)c1ccccc1 | 0.0734 | -0.562 | 0.418 | 1.18 | 1.55 | 1.77 | 0.764 | 1.45 (inactive) | 0.691 | 0.34
CCCCCCCCCC(O)C1C=CC2C(=O)N(c3ccccc3)C(=O)C2N1Nc1cc(OC)c(OC)c(OC)c1 (stereo not given) | -0.0386 | -0.666 | 0.0166 | 0.23 | 0.45 | 0.856 | 0.487 | 0.393 (inactive) | 0.199 | -0.13

From PubChem BioAssay
